From PubChem BioAssay (NCI)
The panel holds about 83,000 compounds, 20% with a hit somewhere; the sample as a whole holds those more often.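 For each line, cells grew in 96-well plates with the test compound present at a single concentration for 48 hours.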 The source made the active and inactive calls. How the source made its calls: active means growth percent below 10; inactive means the rest.

tested on: HL-60(TB) leukemia; test: NCI-60 one-dose screen, 48 h (100 = growth as untreated, 0 = no growth, -100 = all killed); conditions: 10 µM unless noted

| Structure (SMILES) | growth |
| --- | --- |
| Nc1cc(C(=O)N/N=C\c2ccc(OC(F)F)c(OC3CCCC3)c2)nn1CC(O)c1ccccc1 (stereo unspecified) | 91.3% (inactive) |
| COc1ccc(C(=O)c2cc(C(=O)/C=C/c3c(Cl)cccc3Cl)c3cc(C)ccn23)cc1 | 101% (inactive) |
| O=C1Nc2ccc(Br)cc2/C1=N\c1nnc(-c2ccc(Cl)cc2)o1 | 11.1% (inactive) |
| Cc1csc(Nc2cccc(Nc3nc(C)cs3)c2)n1 | 77.3% (inactive) |
| COc1cc(NC2=C(Cl)C(=O)c3nc(C)ccc3C2=O)cc(OC)c1 | -13.4% (active) |
| CC1(C)CC[C@]2(C(=O)N3CCCN(CC#N)CC3)CC[C@]3(C)C(=CC[C@@H]4[C@@]5(C)CC[C@H](O)C(C)(C)[C@@H]5CC[C@]43C)[C@H]2C1 | -15.9% (active) |
| COc1ccc(S(=O)(=O)NCCCNc2nccc(-c3cn(C(C)(C)C)nc3-c3ccc(Cl)c(OC)c3)n2)cc1 | 124% (inactive) |
| C/C(=N\NC(N)=O)c1c(O)sc(=O)[nH]c1=O | 96.2% (inactive) |
| COc1ccc(C(=O)Nc2ncc(Cc3ccccc3Cl)s2)cc1 | -1.93% (active) |
| CCOc1ccc2nc(NC(=O)c3ccc(C(F)(F)F)cc3)sc2c1 | 93.9% (inactive) |
| CS(=O)(=O)Nc1cc(-c2ccc3ncc(C#N)c(NCc4ccccc4F)c3c2)cnc1Cl | 5.25% (active) |
| CS(=O)(=O)c1ncc(-c2ccccc2)cn1 | 103% (inactive) |
| O=S(=O)(Nc1ccc(-c2nc(-c3cccc(O)c3)c(-c3ccnc(Br)c3)[nH]2)cc1)c1ccccc1 | -9.12% (active) |
| CCO/C=N/C1=C(C#N)C(c2ccc(OC)cc2)c2sc3c(CC)cccc3c2O1 (stereo unspecified) | 9.99% (active) |
| C=C(C=O)[C@@H]1CC[C@]2(C(=O)O)CC[C@]3(C)C(CC[C@@H]4[C@@](C)(CCC#N)[C@H](C(=C)C=O)CC[C@]43C)[C@@H]12 (stereo partly specified) | 2.63% (active) |
| C=CCn1c(SCC(=O)Nc2ccc(C(=O)/C=C/c3ccc(Br)cc3)cc2)nnc1-c1c[nH]c2ccccc12 | 84.3% (inactive) |
| COc1ccc([C@H]2c3[nH]c4ccccc4c3C[C@H]3C(=O)N(C4CCN(Cc5c(Cl)cccc5Cl)CC4)CC(=O)N23)c(OC)c1 | 97% (inactive) |
| O=C(/C=C/c1ccc(Cl)c(Cl)c1)Nc1ncc(Cc2ccc(Cl)c(Cl)c2)s1 | 48.2% (inactive) |

| Structure (SMILES) | growth |
| --- | --- |
| Oc1cccc2ccc(-c3nnc(SCc4ccc(O)c5ncccc45)n3-c3ccccc3)nc12 | 3.4% (active) |
| CN1CCN(c2ccc(Nc3nc(NCCCNS(=O)(=O)c4cccc(F)c4)c4sccc4n3)cc2)CC1 | -48.7% (active) |
| O=C(NCc1ncc[nH]1)c1ccc(-c2nc3ccc4[nH]ncc4c3c3c2CCCC3)cc1 | -24.7% (active) |
| Cn1ccnc1C(=O)/C=C/c1ccc(NC(=O)c2c(F)c(F)c(F)c(F)c2F)cc1 | 78.3% (inactive) |
| O=C(CSc1nc2ccccc2c(=O)n1-c1ccc(Cl)c(Cl)c1)Nc1ccc(S(=O)(=O)Nc2ccc(Cl)nn2)cc1 | 106% (inactive) |
| COc1ccc(C2c3[nH]c4ccc(Cl)cc4c3CCN2c2oc(CO)nc2C#N)cc1 (stereo unspecified) | 29.4% (inactive) |
| COc1ccc(/C=N/NC(=O)c2c(N)nn(C)c2Nc2ccccc2)cc1 | 15.5% (inactive) |
| O=C(CSc1nnc(-c2cccs2)n1-c1ccccc1)Nc1ccccc1F | 66.3% (inactive) |
| COc1ccc2c(c1)c(CC(=O)[Se]CCC#N)c(C)n2C(=O)c1ccc(Cl)cc1 | -43.8% (active) |
| O=C(CNc1nc(-c2cccc([N+](=O)[O-])c2)cs1)Nc1cccc([N+](=O)[O-])c1 | -9.99% (active) |
| CC(C)(C)n1nnnc1C(Nc1nccs1)c1cc2cccc3ccc4cccc1c4c32 (stereo unspecified) | 90.2% (inactive) |
| CCn1c(SCC(=O)Nc2cccc(C(=O)/C=C/c3ccc(Br)cc3)c2)nc2ccccc2c1=O | 84.7% (inactive) |
| C=CCN(C)S(=O)(=O)/N=C1\NC(=O)NC1=C(Cl)Cl | -51.7% (active) |
| CCCC(=O)NC(c1ccc(N(CC)CC)cc1)c1cc(C)c2cccnc2c1O (stereo unspecified) | -25% (active) |
| CN1CCN(c2ccc(C(=O)/C=C/c3cc(F)cc(C(F)(F)F)c3)cc2)CC1 | 3.06% (active) |
| CC1=C(C)C(=O)C(Nc2cccc(C(=O)OC(C)(C)C)c2)=C(Cl)C1=O | 68% (inactive) |
| Nc1ccc(Nc2ncnc3sc4c(c23)CCN(Cc2ccccc2)C4)cc1 | 102% (inactive) |
| CCOC(=O)c1ccccc1NC1=C(Cl)C(=O)c2nc(C)ccc2C1=O | 70.9% (inactive) |
